Data reported in PMC12820563, “FoxP3 forms a head-to-head dimer in vivo and stabilizes its multimerization on adjacent microsatellites”.
Whole data set: some 16,000 sequences, median “rpm ratio (pull-down/input)” near 0.94, cut for the highest 2% near 1.7. Many of the other results were omitted from the sample, so the highest values are more common in it than they were.

Each sequence was assayed against T1, MBP-FoxP1dN (Mus musculus, UniProt P58462 326-579) (assay: PD-seq (MBP pull-down with sequencing); 20 mM Tris-HCl pH 7.5, 100 mM NaCl, 1.5 mM MgCl2, 0.4 uM protein, 0.1 uM dsDNA library, 30 min, room temperature, amylose pull-down; high values mean tight binding). Settings: protein: recombinant; tags: His6-MBP; chain copies: 2; dsDNA, one strand shown.
T1 sequence: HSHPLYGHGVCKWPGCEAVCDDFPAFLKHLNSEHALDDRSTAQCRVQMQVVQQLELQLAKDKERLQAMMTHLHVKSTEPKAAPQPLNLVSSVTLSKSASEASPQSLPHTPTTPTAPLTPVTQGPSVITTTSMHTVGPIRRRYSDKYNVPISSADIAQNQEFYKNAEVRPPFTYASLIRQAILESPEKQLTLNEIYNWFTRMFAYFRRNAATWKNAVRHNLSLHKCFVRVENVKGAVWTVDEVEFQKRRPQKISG
Outline: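 Binding is reads-per-million enrichment of pull-down over input, with replicates pooled. It comes from 30 min room-temperature incubation in Tris pH 7.5 buffer with NaCl and MgCl2 of 0.4 µM His6-MBP-tagged, N-terminally truncated mouse FoxP3 or FoxP1 fragment from E. coli with 0.1 µM Klenow-filled degenerate double-stranded DNA library, followed by amylose resin capture, three washes and Illumina sequencing of the released DNA.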

In order of rising binding signal:
1. GATGATTGTTCTCCCAGCTGATGAATTCGGGGCCTCGAGTAAACAAATTTTCCTAATCTTTCTGTTCAAGCGCCATCTAC  0.744 RPM ratio (pull-down/input)
2. GATGATTGTTCTCCCAGCTGATGAATTCTGCCTGTCGAGTAAACAAATTTTCCTAATCTTTCTGTTCAAGCGCCATCTAC  0.791 RPM ratio (pull-down/input)
3. GATGATTGTTCTCCCAGCTGATGAATTTCACTGGTCGAGTAAACAAATTTTCCTAATCTTTCTGTTCAAGCGCCATCTAC  0.806 RPM ratio (pull-down/input)
4. GATGATTGTTCTCCCAGCTGATGAATTCAAGATCTCGAGTAAACAAATTTTCCTAATCTTTCTGTTCAAGCGCCATCTAC  0.814 RPM ratio (pull-down/input)
5. GATGATTGTTCTCCCAGCTGATGAATTTCGGTTCTCGAGTAAACAAATTTTCCTAATCTTTCTGTTCAAGCGCCATCTAC  0.825 RPM ratio (pull-down/input)
6. GATGATTGTTCTCCCAGCTGATGAATTTGACCGATCGAGTAAACAAATTTTCCTAATCTTTCTGTTCAAGCGCCATCTAC  0.841 RPM ratio (pull-down/input)
7. GATGATTGTTCTCCCAGCTGATGAATTGGGGCACTCGAGTAAACAAATTTTCCTAATCTTTCTGTTCAAGCGCCATCTAC  0.856 RPM ratio (pull-down/input)
8. GATGATTGTTCTCCCAGCTGATGAATTTCCGGAATCGAGTAAACAAATTTTCCTAATCTTTCTGTTCAAGCGCCATCTAC  0.872 RPM ratio (pull-down/input)
9. GATGATTGTTCTCCCAGCTGATGAATTCCATTACTCGAGTAAACAAATTTTCCTAATCTTTCTGTTCAAGCGCCATCTAC  0.874 RPM ratio (pull-down/input)
10. GATGATTGTTCTCCCAGCTGATGAATTCCTTTTATCGAGTAAACAAATTTTCCTAATCTTTCTGTTCAAGCGCCATCTAC  0.896 RPM ratio (pull-down/input)
11. GATGATTGTTCTCCCAGCTGATGAATTGCTCGAGTCGAGTAAACAAATTTTCCTAATCTTTCTGTTCAAGCGCCATCTAC  0.899 RPM ratio (pull-down/input)
12. GATGATTGTTCTCCCAGCTGATGAATTTCTACGATCGAGTAAACAAATTTTCCTAATCTTTCTGTTCAAGCGCCATCTAC  0.948 RPM ratio (pull-down/input)
13. GATGATTGTTCTCCCAGCTGATGAATTATACTGCTCGAGTAAACAAATTTTCCTAATCTTTCTGTTCAAGCGCCATCTAC  0.951 RPM ratio (pull-down/input)
14. GATGATTGTTCTCCCAGCTGATGAATTTTTTTTATCGAGTAAACAAATTTTCCTAATCTTTCTGTTCAAGCGCCATCTAC  0.958 RPM ratio (pull-down/input)
15. GATGATTGTTCTCCCAGCTGATGAATTAGTTAGTTCGAGTAAACAAATTTTCCTAATCTTTCTGTTCAAGCGCCATCTAC  0.968 RPM ratio (pull-down/input)
16. GATGATTGTTCTCCCAGCTGATGAATTCTGCGCGTCGAGTAAACAAATTTTCCTAATCTTTCTGTTCAAGCGCCATCTAC  0.978 RPM ratio (pull-down/input)
17. GATGATTGTTCTCCCAGCTGATGAATTCACCATATCGAGTAAACAAATTTTCCTAATCTTTCTGTTCAAGCGCCATCTAC  0.984 RPM ratio (pull-down/input)
18. GATGATTGTTCTCCCAGCTGATGAATTTTTTATCTCGAGTAAACAAATTTTCCTAATCTTTCTGTTCAAGCGCCATCTAC  0.997 RPM ratio (pull-down/input)
19. GATGATTGTTCTCCCAGCTGATGAATTCTTTTTATCGAGTAAACAAATTTTCCTAATCTTTCTGTTCAAGCGCCATCTAC  1 RPM ratio (pull-down/input)
20. GATGATTGTTCTCCCAGCTGATGAATTCATACATTCGAGTAAACAAATTTTCCTAATCTTTCTGTTCAAGCGCCATCTAC  1.01 RPM ratio (pull-down/input)
21. GATGATTGTTCTCCCAGCTGATGAATTAGTTTTATCGAGTAAACAAATTTTCCTAATCTTTCTGTTCAAGCGCCATCTAC  1.02 RPM ratio (pull-down/input)
22. GATGATTGTTCTCCCAGCTGATGAATTTCTTTTATCGAGTAAACAAATTTTCCTAATCTTTCTGTTCAAGCGCCATCTAC  1.03 RPM ratio (pull-down/input)
23. GATGATTGTTCTCCCAGCTGATGAATTTATCTGATCGAGTAAACAAATTTTCCTAATCTTTCTGTTCAAGCGCCATCTAC  1.07 RPM ratio (pull-down/input)
24. GATGATTGTTCTCCCAGCTGATGAATTTTTTATATCGAGTAAACAAATTTTCCTAATCTTTCTGTTCAAGCGCCATCTAC  1.08 RPM ratio (pull-down/input)
25. GATGATTGTTCTCCCAGCTGATGAATTTATCTCCTCGAGTAAACAAATTTTCCTAATCTTTCTGTTCAAGCGCCATCTAC  1.08 RPM ratio (pull-down/input)
26. GATGATTGTTCTCCCAGCTGATGAATTTTATATATCGAGTAAACAAATTTTCCTAATCTTTCTGTTCAAGCGCCATCTAC  1.11 RPM ratio (pull-down/input)
27. GATGATTGTTCTCCCAGCTGATGAATTTTAGTTATCGAGTAAACAAATTTTCCTAATCTTTCTGTTCAAGCGCCATCTAC  1.18 RPM ratio (pull-down/input)
28. GATGATTGTTCTCCCAGCTGATGAATTTTCTTTATCGAGTAAACAAATTTTCCTAATCTTTCTGTTCAAGCGCCATCTAC  1.2 RPM ratio (pull-down/input)
29. GATGATTGTTCTCCCAGCTGATGAATTATGGCAATCGAGTAAACAAATTTTCCTAATCTTTCTGTTCAAGCGCCATCTAC  1.23 RPM ratio (pull-down/input)
30. GATGATTGTTCTCCCAGCTGATGAATTTATCAAATCGAGTAAACAAATTTTCCTAATCTTTCTGTTCAAGCGCCATCTAC  1.28 RPM ratio (pull-down/input)
31. GATGATTGTTCTCCCAGCTGATGAATTTATCTAATCGAGTAAACAAATTTTCCTAATCTTTCTGTTCAAGCGCCATCTAC  1.32 RPM ratio (pull-down/input)
32. GATGATTGTTCTCCCAGCTGATGAATTGTTAGTTTCGAGTAAACAAATTTTCCTAATCTTTCTGTTCAAGCGCCATCTAC  1.7 RPM ratio (pull-down/input)
33. GATGATTGTTCTCCCAGCTGATGAATTTGTTTTATCGAGTAAACAAATTTTCCTAATCTTTCTGTTCAAGCGCCATCTAC  1.78 RPM ratio (pull-down/input)
34. GATGATTGTTCTCCCAGCTGATGAATTTGTTAGTTCGAGTAAACAAATTTTCCTAATCTTTCTGTTCAAGCGCCATCTAC  1.78 RPM ratio (pull-down/input)
35. GATGATTGTTCTCCCAGCTGATGAATTTAGTTTATCGAGTAAACAAATTTTCCTAATCTTTCTGTTCAAGCGCCATCTAC  1.89 RPM ratio (pull-down/input)
36. GATGATTGTTCTCCCAGCTGATGAATTGTTTTTATCGAGTAAACAAATTTTCCTAATCTTTCTGTTCAAGCGCCATCTAC  2.19 RPM ratio (pull-down/input)
37. GATGATTGTTCTCCCAGCTGATGAATTGTTTATATCGAGTAAACAAATTTTCCTAATCTTTCTGTTCAAGCGCCATCTAC  2.47 RPM ratio (pull-down/input)
38. GATGATTGTTCTCCCAGCTGATGAATTGTTTATCTCGAGTAAACAAATTTTCCTAATCTTTCTGTTCAAGCGCCATCTAC  2.68 RPM ratio (pull-down/input)
39. GATGATTGTTCTCCCAGCTGATGAATTCTGTTTATCGAGTAAACAAATTTTCCTAATCTTTCTGTTCAAGCGCCATCTAC  2.76 RPM ratio (pull-down/input)
40. GATGATTGTTCTCCCAGCTGATGAATTGTGTTTATCGAGTAAACAAATTTTCCTAATCTTTCTGTTCAAGCGCCATCTAC  2.92 RPM ratio (pull-down/input)
